Pol eta inh: inhibitors of human DNA polymerase eta. Q9Y253. recombinant Pol eta, fluorescent DNA replication assay. Potency, µM (titrated, usually from 114 µM), usual class: inhibitors. 1.2% of 390,000 active. AID 588591
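Fluorescent replication assay: 50 nM final substrate added after a 15 min room-temperature compound preincubation with 10 nM enzyme. Signal taken at 0 min and again at 10 min.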
POLK inh: inhibitors of human DNA polymerase kappa | AID 588579 | 0.53% of 400,000 active | Potency, µM (doses to about 107 µM), hits mostly inhibitors | purified Pol kappa, fluorescent DNA synthesis assay, 10 min
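Kinetic fluorescence screen: compound preincubated 15 min RT with 10 nM enzyme; 50 nM substrate (final) initiates; reads at 0/10 min.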
L3MBTL1 block: blocks human L3MBTL1 | Q9Y468 | AlphaScreen L3MBTL1–H3K9me1 peptide binding | Potency, µM (doses to about 57.1 µM), most hits filed as inhibitors | 0.66% of 230,000 active; also: nearly all actives have a fitted effect of over 60% in size
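Read-out is AlphaScreen signal from streptavidin donor and nickel chelate acceptor beads (10 ug/mL final each) bridging L3MBTL1 (50 nM) and biotinylated K9-monomethylated H3(1-15) peptide (75 nM), after 30 min compound exposure at room temperature.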
POLB inh: DNA polymerase beta (human) inhibition; P06746; Pol beta primer extension/strand displacement, fluorescence kinetic; Potency, µM (doses to about 114 µM), usual class: inhibitors; 1.3% of 340,000 active
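Values derive from four-parameter Hill fits of normalized kinetic data: reads at 0 and 10 min following addition of 50 nM substrate to 10 nM Pol beta preincubated 15 min with compound.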
Pol iota inh: inhibitors of human DNA polymerase iota. Q9UNA4. Pol iota fluorescent replication assay, 10 min. Potency, µM (top dose mostly 115 µM), most hits filed as inhibitors. 1% of 390,000 active
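Pol iota at 10 nM preincubated 15 min with compounds at room temperature; reaction started with fluorescent substrate, 50 nM final. Fluorescence read kinetically at 0 and 10 min; buffer-only wells as negative control.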
Hits are given with their value; [ ] = dose if it differs, or a comment. A selection: hits, their analogues and other compounds. The true share with any hit is near 2.4%. Calls follow the shape of the dose curve; as a rule, active = well fitted curve in the direction sought with a large enough effect; inconclusive = small, poorly fitted or top-dose-only effect, or another doubt; inactive = no such curve, though single readings can be large; an effect the other way counts as inactive or inconclusive.

For COc1ccc(Cl)cc1-n1cc(-c2ccccc2)nc1SCC(=O)Nc1ccc(C)cc1 the results were Pol eta inh inconclusive, POLK inh inactive, POLB inh inactive and Pol iota inh inactive.
Screening COc1cc(/C=C(\C#N)c2nc3ccccc3[nH]2)ccc1OCc1ccccc1F returned Pol eta inh inconclusive, POLK inh inactive, POLB inh inconclusive and Pol iota inh inactive.
`CCOC(=O)c1[nH]c(C)c(C(=O)Nc2ccccc2F)c1C` gave Pol eta inh 25µM, POLK inh inactive, L3MBTL1 block inactive, POLB inh inactive and Pol iota inh inactive.
For CCCCC1=CC2=CC(=O)C(C)(OC(=O)CC)C(=O)C2=CN1C(CO)CO (configuration not stated) the results were Pol eta inh inactive, POLK inh inactive, POLB inh inactive and Pol iota inh inconclusive.
`CC1=C(c2ccc(C(C)C)cc2)S(=O)(=O)N=C1N1CCC(C(=O)NCc2ccc(C)o2)CC1` gave POLK inh inactive, POLB inh inactive and Pol iota inh inactive.
COC(=O)N/N=C(C)/C=C/c1ccccc1 was read as Pol eta inh inactive, POLK inh inconclusive and Pol iota inh 89µM.
For CC1(C2CCC3(C)OC3C2)CO1 (configuration not stated) the results were Pol eta inh inactive, POLK inh inactive and Pol iota inh inactive.
Screening CN(C)CCN1C(=O)c2cccc3cc([N+](=O)[O-])cc(c23)C1=O returned Pol eta inh inconclusive, POLK inh inconclusive and Pol iota inh 79.4µM.
CCOc1cccc(C2c3c(-c4cc(C)ccc4O)n[nH]c3C(=O)N2Cc2ccco2)c1 (configuration not stated) was read as Pol eta inh inactive, POLK inh inactive, POLB inh inactive and Pol iota inh inconclusive.
Screening O=C(O)CN1C(=O)/C(=C\c2cc(Br)ccc2OCc2ccccc2Cl)SC1=S returned Pol eta inh 40µM, POLK inh inactive, POLB inh 32µM and Pol iota inh inconclusive.
Screening CCCCN(C)CCCNC(=O)C1CCN(c2nc3ccc(CC)cc3s2)CC1 returned Pol eta inh inactive, POLK inh inactive, POLB inh inactive and Pol iota inh inactive.
Screening C=C1[C@@H](O)[C@H](CC(C)C)N(Cc2ccccc2Br)S1(=O)=O returned Pol eta inh 50µM, POLK inh inactive and Pol iota inh inactive.
CCN(CC)c1ccc(/C=C/c2ccnc3ccccc23)cc1 was read as POLK inh inactive and Pol iota inh inactive.
`CCCCC1=CC2=C(c3ccco3)C(=O)C(C)(OC(=O)c3ccc(OC)cc3)C(=O)C2=CN1Cc1ccccc1` (configuration not stated) gave Pol eta inh 50µM, POLK inh inactive, POLB inh 45µM and Pol iota inh inconclusive.
`c1coc(-c2nnc(-c3ccco3)nn2)c1` gave Pol eta inh 8.91µM, POLK inh 17.8µM, POLB inh 7.94µM and Pol iota inh inconclusive.
O=C1CN(S(=O)(=O)c2ccccc2)c2ccccc2N1 was read as Pol eta inh inactive, POLK inh inactive, L3MBTL1 block inactive, POLB inh inconclusive and Pol iota inh inactive.
Screening Cc1ccc2c(CC(=O)N3CCN(S(=O)(=O)c4ccccc4)CC3)coc2c1 returned Pol eta inh 32µM, POLK inh inconclusive, L3MBTL1 block inactive and Pol iota inh inconclusive.
Cc1nc2c(cc1C(=O)N/N=C/c1ccc(O)c(O)c1)c(=O)n(C)c(=O)n2C was read as Pol eta inh inconclusive, POLK inh inactive, L3MBTL1 block inactive, POLB inh 45µM and Pol iota inh inconclusive.
For Cc1ccc(S(=O)(=O)/N=C2\C=C(NS(=O)(=O)c3ccccc3)C(=O)c3ccccc32)cc1 the results were Pol eta inh inconclusive, POLK inh inactive and Pol iota inh inconclusive.
`CCOc1ccc(/C=C2\SC(=S)N(CC(=O)N(CCO)C(C)(C)C)C2=O)cc1` gave Pol eta inh inactive, POLK inh inactive, L3MBTL1 block inactive, POLB inh inactive and Pol iota inh inactive.
Cc1cc(-n2nc3ccc(Cl)cc3n2)c(O)c(C(C)(C)C)c1 was read as POLK inh inactive[19.4 µM].
Screening Cc1c2c(c(O)c3c(O)cccc13)C(=O)O[C@H]2C1C(N(C)C)C(O)=C(C(N)=O)C(=O)[C@H]1O (some centres not stated) returned POLK inh 0.47µM.
For COc1ccc(CC(Cc2ccc(OC)c(OC)c2)NC=O)cc1OC the results were Pol eta inh inactive.
CCOc1ccc(Nc2cc(C)c3ccccc3n2)cc1 was read as Pol eta inh inactive, POLK inh inactive, POLB inh inactive and Pol iota inh inactive.
`O=C(O)c1ccc(N=c2oc3cc(O)ccc3cc2C(=O)NCc2ccccc2)cc1` gave Pol eta inh inconclusive, POLK inh inactive, POLB inh inconclusive and Pol iota inh inactive.
Screening CCOC(=O)c1ccc(NC(=O)COc2ccc(-n3cnnn3)cc2)cc1 returned Pol eta inh inconclusive, POLK inh inactive, L3MBTL1 block inconclusive, POLB inh 32µM and Pol iota inh inconclusive.
O=C(N/N=C/c1ccccc1C(=O)O)c1ccc(COc2cccc3cccnc23)cc1 was read as Pol eta inh 40µM, POLK inh inconclusive, L3MBTL1 block inactive, POLB inh inconclusive and Pol iota inh inconclusive.
Screening O=C(COc1ccccc1-c1nc(-c2ccccc2)no1)Nc1cccc([N+](=O)[O-])c1 returned Pol eta inh inactive, POLK inh inactive, POLB inh inactive and Pol iota inh inactive.
For CCN(CC)S(=O)(=O)c1cccc(C(=O)N/N=C/c2c(C)nn(-c3ccccc3)c2Cl)c1 the results were Pol eta inh inactive, POLK inh inactive, L3MBTL1 block inactive, POLB inh 14.1µM and Pol iota inh inactive.
Screening COS(C)(=O)=O returned POLK inh inactive.
